HepG2 tox: counter-screen for TGF-b inhibitors: cytotoxicity in HepG2 cells; 0.76% of 410,000 active; HepG2 CAGA-GFP viability, ATP luminescence, 18 h; Potency, µM (doses to about 46.1 µM), inactives show at the top dose activity change, negative = cytotoxicity, actives largely listed as cytotoxic
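HepG2 CAGA-GFP cells (1000/well, DMEM with 1% FBS) received compound, then TGF-beta at 500 pg/mL final, and were incubated 18 hours at 37 degrees C. Viability was read by CellTiter-Glo luminescence. Media-only wells were set as complete cell-killing and DMSO as no toxicity.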
HT1080NT lethal: kills 2HG-producing HT-1080-NT fibrosarcoma cells; HT-1080-NT fibrosarcoma viability, CellTiter-Glo ATP luminescence, 48 h; Potency, µM (titrated, usually from 46.1 µM), without a hit: top-dose activity, negative = less viability, hits mostly cytotoxic; 1.6% of 360,000 active; AID 686970;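 further: NT is the 2HG producing partner of a matched IDH1 knockdown line; 0% = DMSO-treated cells and -100% = media-only wells without cells; nearly all actives have a fitted effect of over 55% in size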
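Fibrosarcoma NT cells, 750 per well in 5% FBS RPMI, were exposed to compound for 48 hours. Viability: CellTiter-Glo luminescence.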
HT1080 IDH1KD tx: toxicity to HT-1080 IDH1 knockdown cells (counter line). Potency, µM (doses to about 46.1 µM), for inactives: at the highest dose activity, negative = toxicity, usual class: cytotoxic. 2% of 360,000 active. AID 686971. HT-1080 IDH1 knockdown viability, ATP luminescence, 48 h;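 further: 0% = DMSO wells and -100% = cell-free medium wells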
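Viability of IDH1-knockdown HT-1080 fibrosarcoma cells was assessed by CellTiter-Glo after 48 h at 37 °C with titrated compound; concentration-effect curves were classified by fit quality and response size.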
ATXN viability: cell viability loss in ATXN counter-screen; S2 cells (HEK-293 line with an ATXN2-luciferase reporter) viability, CellTiter-Fluor protease fluorescence, 24 h; Potency, µM (series often up to 56.7 µM), hits mostly cytotoxic; 0.49% of 400,000 active; AID 651635; further: nearly all actives have a fitted effect of over 40% in size
TGFb SMAD3 inh: blocks TGF-b signaling; HepG2 CAGA-GFP TGF-b/SMAD3 reporter, GFP fluorescence, 18 h; TGF-beta stimulated, 500 pg/mL final; Potency, µM (doses to about 46.1 µM), inactives show at the highest dose activity, negative = inhibition, actives largely listed as inhibitors; 1.2% of 410,000 active; AID 588855; further: on the % scale 0 is the no-effect control and ±100 the full control effect; nearly all actives have a fitted effect of over 65% in size
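Inhibition of TGF-beta-driven CAGA-GFP reporter expression in HEPG2 cells is measured by cellular GFP fluorescence after 18 h stimulation with 500 pg/mL recombinant TGF-beta in 1% FBS medium at 37 degrees C.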
ATXN2 expr inh: reduces ATXN2 reporter expression in HEK-293 cells. HEK-293 ATXN2-luciferase reporter, luminescence, 24 h. Potency, µM (highest dose often 57 µM), without a hit: top-dose activity change, negative = inhibition, usual class: inhibitors. 0.72% of 360,000 active. AID 1745845; further: on the % scale 0 is the no-effect control and ±100 the full control effect; nearly all actives have a fitted effect of over 55% in size
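qHTS (up to 57 uM final) was run with 24 h compound exposure of reporter cells at 37 °C. Each well was multiplexed: SteadyGlo luminescence measured ATXN2-luciferase expression after a fluorogenic Gly-Phe-AFC viability readout (25 uM final).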
* marks the source's active call; other numbers are inactive results; i = inactive; ? = inconclusive; nt = no result given; ! = repeats disagree. Hits are enriched below; roughly 3.9% of the tested compounds scored in any of these assays. The call rests on the fitted dose curve; in most records, active means well fitted curve in the direction sought with a large enough effect; inconclusive means small, poorly fitted or top-dose-only effect, or another doubt; inactive means no such curve, though single readings can be large; an effect the other way counts as inactive or inconclusive. Potency means the concentration at half of the fitted maximal effect.

SMILES | HepG2 tox | HT1080NT lethal | HT1080 IDH1KD tx | ATXN viability | TGFb SMAD3 inh | ATXN2 expr inh
CCc1ccc(NC(=O)N(Cc2ccc(C)cc2)Cc2cccn2-c2nnc(N3CCCC3=O)s2)cc1 | -27.8% | nt | nt | i | 2.0% | 8.0%
O=C1NC(=S)N/C1=C/c1cccn1-c1ccc([N+](=O)[O-])cc1 | -42.9% | ? | ? | i | 7.08µM* | -8.9%
COc1ccc(CN(CCC#N)C(=S)NC(=O)c2ccccc2)cc1 | -31.0% | -7.9% | -4.1% | i | -27.6% | -13.9%
O=C(NCCCCc1ccccc1)c1nn(-c2ccccc2)nc1CO | -27.1% | nt | nt | nt | 0.0% | nt
CN(C)S(=O)(=O)c1ccc(S(=O)(=O)Nc2ccc3c(c2)oc2ccccc23)cc1 | -33.8% | ? | ? | i | 11.2µM* | -4.8%
OC1(c2ccccc2)CCNCC1 | nt | nt | nt | i | nt | -7.0%
Cc1[nH]c2ccccc2c1C1(O)C(=O)N(Cc2ccccc2)c2ccc(Cl)cc21 (stereo unspecified) | 15.8µM* | nt | nt | ? | ? | ?
COc1ccc(CCn2c3c(c(=O)[nH]c2=S)CN(C)CN3)cc1OC | nt | 14.4% | 16.5% | nt | nt | nt
CCC(C)c1ccccc1NC(=O)c1cc2cccc([N+](=O)[O-])c2[nH]1 (stereo unspecified) | -13.9% | ? | 16.4µM* | ? | ? | -1.3%
CCN(C)c1ccc(/C=C/c2ccnc3ccccc23)cc1 | -13.8% | nt | nt | nt | 81.6% | nt
NCCN(Cc1ccc(Cl)c(Cl)c1)c1ccc(Br)cn1 | nt | 11.2µM* | 10µM* | nt | nt | nt
C=C1C=CS(=O)(=O)N(C(CC(C)C)C(=O)OC)C1 (stereo unspecified) | -25.2% | nt | nt | nt | -27.0% | nt
CN1CCN(c2oc(/C=C/c3ccc(F)cc3)nc2C#N)CC1 | -9.8% | nt | nt | nt | nt | nt
COc1cc(/C=C(\C#N)c2nc3ccc(C)cc3[nH]2)cc([N+](=O)[O-])c1O | -2.6% | -13.8% | -6.7% | 17.8µM* | ? | 36.9%
CCOC(=O)c1cccc(NC(=O)CCc2c(C)nc3cc(-c4ccc(Cl)cc4)nn3c2C)c1 | 4.0% | nt | nt | i | -8.2% | -29.9%
Cc1ccc(C2=NN(C(=O)CCl)C(c3cccs3)C2)o1 (stereo unspecified) | 8.91µM* | 4.61µM* | 2.31µM* | nt | 8.91µM* | 7.52µM*
Cc1cc([N+](=O)[O-])ccc1-c1ccc(C2Nc3ccccc3C(=O)N2O)o1 (stereo unspecified) | -36.0% | ? | 7.08µM* | ? | -1.1% | ?
CCOC(=O)N1CCN(S(=O)(=O)c2ccc(C(=O)N(CCN(C)C)c3nc4ccc(CC)cc4s3)cc2)CC1 | -41.5% | -6.5% | -7.5% | i | -6.6% | 10.4%
CCOc1cc(CNc2ccc3c(c2)OCCO3)cc(Br)c1OCC | -12.2% | 1.84µM* | 2.31µM* | i | ? | 2.0%
Cc1cc(C)nc(SCC(=O)NC2=NN=C(c3ccc(Br)cc3)CS2)n1 | -15.0% | 22.4µM* | 15.8µM* | 31.6µM* | -1.6% | ?
COc1ccc(OC)c(-c2c3cc(O)c(=O)cc-3oc3cc(O)c(O)cc23)c1 | -19.1% | ? | ? | 20µM* | ? | ?
CCC(c1nnnn1-c1c(C)cccc1C)N1CCN(c2cccc(C(F)(F)F)n2)CC1 (stereo unspecified) | nt | -4.7% | -2.0% | i | nt | -3.6%

Source: PubChem
